The sample as a whole holds a higher share of hits than the screen did.
T cruzi growth: T. cruzi proliferation inhibition; T. cruzi beta-gal in NIH3T3, GalScreen luminescence, 90 h; inhibition, % at 8.34 µM; actives 5.9% (n = 77,000); AID 624255;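 active = mean inhibition above about 93%, with at least 55% of replicates each passing it, limit read from the data, passing the limit was not always enough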
C diff HTS: blocks growth of Clostridium difficile | Clostridium difficile clinical isolate growth, OD600, 24 h; stronger effect = lower value | growth activity, negative = inhibition, % at 16 µg/mL (by protocol) | actives 0.25% (n = 86,000);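 active = mean growth activity at or below -80% and every replicate also at or below -80%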
Each line names hits and unclear results; the compound was inactive in the other large screens; ! = a repeat was not active.

C[C@@H]1CN([C@@H](C)CO)C(=O)c2cc(NS(=O)(=O)c3ccccc3)ccc2O[C@@H](C)CCCCO[C@H]1CN(C)C(=O)CCCN(C)C	none
C[C@H]1CN([C@@H](C)CO)S(=O)(=O)c2ccc(C#CCN(C)C)cc2O[C@@H]1CN(C)Cc1ccncc1	T cruzi growth 97
COc1ccc(C#Cc2ccc([C@H]3[C@H](CO)N4CCCCN(Cc5ccccc5F)C[C@@H]34)cc2)cc1	C diff HTS -97
CN1c2ccc(-c3ccccc3)cc2[C@H]2[C@H](CCN2C(=O)c2ccc(F)cc2)[C@H]1CO	none
CCCC(=O)Nc1ccc2c(c1)C(=O)N(C)[C@@H]1CC[C@H](CC(=O)NC3CCCC3)O[C@H]1CO2	none
C[C@@H]1CN([C@H](C)CO)C(=O)c2cc(NC(=O)CCC(F)(F)F)ccc2O[C@@H](C)CCCCO[C@@H]1CN(C)S(C)(=O)=O	none
C[C@H]1CN([C@@H](C)CO)C(=O)Cc2cc(NC(=O)Nc3ccc(C(F)(F)F)cc3)ccc2O[C@H]1CN(C)C	none (no result: T cruzi growth)
CCNC(=O)[C@H]1[C@H](CO)[C@H]2Cn3c(ccc(-c4ccncc4)c3=O)[C@H]2N1Cc1cc(F)ccc1F	none (no result: T cruzi growth)
Cc1ccc(-c2ccc3c(c2)O[C@@H](CN(C)C(=O)C2CC2)[C@@H](C)CN([C@H](C)CO)S3(=O)=O)cc1	none (no result: C diff HTS)
COc1ccc(NC(=O)N2[C@@H]3CNC[C@H]2C3c2ccc(-c3cccc(OC)c3)cc2)cc1 (stereo not given in full)	none (no result: T cruzi growth)
Cc1noc(C)c1S(=O)(=O)Nc1ccc2c(c1)CC(=O)N([C@H](C)CO)C[C@H](C)[C@H](CN(C)S(=O)(=O)c1ccc(Cl)cc1)O2	none
CCC(=O)N1C[C@H](O)COC[C@@H]2O[C@H](CC(=O)NC)CC[C@H]21	none
C[C@@H]1CN([C@H](C)CO)S(=O)(=O)c2ccc(-c3ccccc3F)cc2O[C@H]1CN(C)S(C)(=O)=O	none
COc1cccc(CNC(=O)C[C@@H]2CC[C@H](NC(C)=O)[C@H](CO)O2)c1	none (no result: C diff HTS)
C[C@@H]1CN([C@H](C)CO)C(=O)c2cc(C#Cc3ccccc3F)cnc2O[C@H]1CN(C)C(=O)Cc1ccncc1	none
C[C@@H]1CN([C@@H](C)CO)S(=O)(=O)c2ccc(/C=C/c3ccccc3)cc2O[C@@H]1CN(C)C(=O)c1ccccc1	T cruzi growth 127
C[C@@H]1CN([C@H](C)CO)C(=O)c2cc(NC(=O)c3ccncc3)ccc2O[C@@H](C)CCCCO[C@@H]1CN(C)Cc1ccncc1	none
O=C(C[C@H]1CC[C@H]2[C@@H](COC[C@H](O)CN2C(=O)Nc2cc(Cl)cc(Cl)c2)O1)N1CCOCC1	C diff HTS -96!
Cc1noc(C)c1S(=O)(=O)Nc1ccc2c(c1)CC(=O)N([C@H](C)CO)C[C@@H](C)[C@H](CN(C)Cc1ccc(C(F)(F)F)cc1)O2	none
CC(C)CC#Cc1cnc2c(c1)C(=O)N([C@@H](C)CO)C[C@@H](C)[C@H](CN(C)S(=O)(=O)c1ccccc1)O2	none
COc1ccc(C#Cc2ccc([C@@H]3[C@H](CO)N4CCCCN(Cc5ccccc5F)C[C@@H]34)cc2)cc1	C diff HTS -97
Cc1ccccc1-c1ccc([C@@H]2[C@H](CO)N3CCCCN(C(=O)Nc4cccc(F)c4)C[C@@H]23)cc1	C diff HTS -96
CC(C)C#Cc1ccc([C@@H]2[C@@H](CO)N3CCCCN(C(=O)NC(C)C)C[C@H]23)cc1	none
C[C@H]1CN([C@@H](C)CO)C(=O)c2cccc(NS(=O)(=O)c3cccs3)c2O[C@H]1CN(C)Cc1ccc(C(=O)O)cc1	none (no result: C diff HTS)
O=C(C[C@H]1CC[C@@H]2[C@H](COC[C@@H](O)CN2C(=O)Nc2ccccc2)O1)NCc1ccccc1F	none (no result: C diff HTS)
O=C(c1cnccn1)N1CC(=O)N2[C@H](CO)[C@@H](c3ccc(C#CC4CC4)cc3)[C@@H]2C1	none (no result: T cruzi growth)
Cc1ccc(S(=O)(=O)Nc2ccc3c(c2)C(=O)N([C@H](C)CO)C[C@H](C)[C@@H](CN(C)C(=O)NC(C)C)O3)cc1	none
O=C(C[C@H]1CC[C@H]2[C@@H](COC[C@@H](O)CN2C(=O)Nc2ccc(Cl)c(Cl)c2)O1)NC1CCC1	C diff HTS -99!
N#C[C@H]1[C@H](c2ccc(-c3cccc(F)c3)cc2)[C@@H](CO)N1C(=O)NC1CCCCC1	none (no result: T cruzi growth)
COc1cccc(C#Cc2ccc3c(c2)O[C@H](CN(C)C(=O)c2ccccn2)[C@H](C)CN([C@@H](C)CO)S3(=O)=O)c1	T cruzi growth 116
Cc1ccc(S(=O)(=O)Nc2ccc3c(c2)C(=O)N(C)[C@@H]2CC[C@H](CC(=O)O)O[C@H]2CO3)cc1	none
CN1c2ccc(Br)cc2[C@H]2[C@H](CCN2C(=O)Nc2ccc(F)cc2)[C@@H]1CO	C diff HTS -94
O=C(C[C@H]1CC[C@@H]2[C@H](COC[C@H](O)CN2C(=O)Nc2ccc(Cl)c(Cl)c2)O1)NC1CCC1	C diff HTS -99!
C[C@@H]1CN([C@@H](C)CO)C(=O)c2cc(NC(=O)Nc3cccc4ccccc34)ccc2O[C@@H](C)CCCCO[C@H]1CN(C)Cc1ccncc1	none
N#C[C@H]1[C@H](c2ccc(-c3ccc(F)cc3)cc2)[C@H](CO)N1C(=O)Cc1ccccc1	none
C[C@H]1CN([C@@H](C)CO)C(=O)c2cccc(NC(=O)Nc3cccc4ccccc34)c2O[C@@H]1CN(C)C(=O)Nc1ccccc1	none
CC=Cc1ccc2n(c1=O)C[C@H]1[C@H](CO)[C@@H](C(=O)N3CCc4ccccc4C3)[C@@H]2N1Cc1ccccc1 (mixture of isomers)	none
C[C@H](CO)N1C[C@H](C)[C@H](CN(C)C(=O)Nc2cccc3ccccc23)OCCCC[C@H](C)Oc2ccc(NS(=O)(=O)c3ccc(F)cc3)cc2C1=O	none
COc1cccc(C#Cc2ccc3c(c2)O[C@@H](CN(C)C(=O)c2ccccn2)[C@H](C)CN([C@H](C)CO)S3(=O)=O)c1	T cruzi growth 119
CN1C(=O)c2cc(NC(=O)Cc3cccs3)ccc2OC[C@@H]2O[C@@H](CC(=O)N[C@@H]3CCN(Cc4ccccc4)C3)CC[C@@H]21	none
O=C(C[C@@H]1CC[C@@H]2[C@H](COC[C@H](O)CN2C(=O)Nc2ccc(Cl)c(Cl)c2)O1)NC1CCC1	C diff HTS -101!
COCC(=O)Nc1ccc2c(c1)C(=O)N(C)C[C@H](OC)[C@H](C)CN(Cc1ccccc1OC)[C@H](C)CO2	none
O=C(C[C@@H]1CC[C@@H]2[C@H](COC[C@@H](O)CN2C(=O)Nc2ccc(Cl)c(Cl)c2)O1)NC1CCC1	C diff HTS -98
O=C(C[C@H]1CC[C@H]2[C@@H](COC[C@H](O)CN2C(=O)Nc2ccc(Cl)c(Cl)c2)O1)NC1CCC1	C diff HTS -92
CCCNC(=O)Nc1ccc2c(c1)C(=O)N(C)C[C@H](OC)[C@H](C)CN(Cc1ccncc1)[C@@H](C)CO2	none
COc1cccc(-c2ccc(C3[C@H]4CNC[C@@H]3N4C(=O)Nc3ccc(C(F)(F)F)cc3)cc2)c1 (stereo not given in full)	C diff HTS -94! (no result: T cruzi growth)
O=C(Nc1ccc(C(F)(F)F)cc1)N1[C@@H]2CNC[C@H]1C2c1ccc(-c2ccc(F)cc2)cc1 (stereo not given in full)	C diff HTS -99 (no result: T cruzi growth)
Cc1ccccc1-c1ccc(C2[C@H]3CNC[C@@H]2N3C(=O)Nc2ccc(Cl)cc2)cc1 (stereo not given in full)	C diff HTS -97! (no result: T cruzi growth)
CNC[C@@H]1Oc2ccc(NS(=O)(=O)c3ccc(OC)cc3)cc2C(=O)N([C@@H](C)CO)C[C@H]1C	none (no result: T cruzi growth)

Screening data as filed in PubChem.
